Screening data from PubChem BioAssay.
CHRM1 agonist: agonists of human M1 muscarinic receptor. CHO-K1 hM1, Fluo-8 calcium fluorescence, agonist mode; 0% DMSO, 100% acetylcholine EC100. P11229. actives 0.33% (n = 360,000). activation, % at 3 µM;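 active = activation above the run's mean compound activation plus 3 SD, cut at about 16% in these data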;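 note: peak over basal fluorescence ratio within a 140 s kinetic read after compound addition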
Target sequence (P11229 whole entry, looked up): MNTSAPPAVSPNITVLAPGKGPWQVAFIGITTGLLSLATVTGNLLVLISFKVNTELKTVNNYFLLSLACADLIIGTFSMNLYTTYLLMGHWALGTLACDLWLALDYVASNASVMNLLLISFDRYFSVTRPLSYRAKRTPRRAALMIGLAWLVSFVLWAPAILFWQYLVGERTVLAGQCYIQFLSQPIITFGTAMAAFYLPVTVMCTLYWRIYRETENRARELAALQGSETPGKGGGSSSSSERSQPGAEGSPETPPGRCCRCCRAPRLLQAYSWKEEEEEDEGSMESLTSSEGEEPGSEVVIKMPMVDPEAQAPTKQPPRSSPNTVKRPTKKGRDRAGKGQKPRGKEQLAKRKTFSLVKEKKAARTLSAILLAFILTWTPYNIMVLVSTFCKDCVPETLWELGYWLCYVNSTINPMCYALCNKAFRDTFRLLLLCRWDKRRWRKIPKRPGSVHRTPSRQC
ATG4B inh: ATG4B (human) cysteine protease inhibition. Q9Y4P1. ATG4B cleavage of LC3-PLA2, NBD-HPC fluorescence, 1 h. inhibition, % at 8.33 µM. actives 0.51% (n = 340,000). AID 504462; in the data active = inhibition above about 40%
SKN-1 block: C. elegans SKN-1 inhibition. inhibition, % at 21.8 µM. actives 0.49% (n = 360,000). AID 624304. C. elegans VP596 Pgst-4::GFP/RFP ratio, acrylamide-induced, 24 h;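 active = interference check ratio from 0.5 to 1.5 plus GFP to RFP signal ratio inhibition reaching or exceeding a fixed threshold, cut at about 30% in these data, passing the limit was not always enough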
Myeloid diff MLP: compounds promoting myeloid differentiation | ER-HoxA9 myeloid progenitors, lysozyme-GFP differentiation, flow cytometry | calls only at 10 µM | actives 1% (n = 360,000);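 active = normalized GFP-positive differentiation at or above the plate's own cutoff, the solvent-only control mean plus 3 SD; inconclusive = no clear call, values can overlap the other calls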;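 note: cells exposed to compound for four days before flow analysis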
CHRM1 antagonist: blocks human M1 muscarinic receptor | P11229 | CHO-K1 hM1, Fluo-8 calcium fluorescence, ACh EC80 antagonist | inhibition, % at 3 µM | actives 1.3% (n = 360,000);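 active = percent inhibition above its own plate's cutoff, namely the mean of that plate's compound wells plus 3 SD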;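 note: peak over basal fluorescence ratio during 140 s after agonist addition; 0% = ACh EC80 plus DMSO and 100% = DMSO alone without agonist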
M1 PAM: human CHRM1 positive allosteric modulation. actives 0.088% (n = 360,000). activation, % at 3 µM. CHO-K1 hM1, Fluo-8 calcium fluorescence, ACh EC20; 0% = ACh EC20, 100% = maximal ACh. P11229. AID 588819; in the data active = activation above about 19%, passing the limit was not always enough
* hit, by the source's call; i = inactive; u = inconclusive; x = no result given; + = active, no number. Only some compounds are listed: those with a hit (about 3.5% of all), similar ones and a draw of the others.

SMILES	CHRM1 agonist	ATG4B inh	SKN-1 block	Myeloid diff MLP	CHRM1 antagonist	M1 PAM
Cc1cc(-c2nnc(SCC(=O)Nc3ccccc3Cl)n2C)no1	-3	-4	-5	i	-5	1
CCN1CCN(c2ccc(NC(=O)CCc3c(C)nc4c(-c5ccccc5)c(C)nn4c3C)cc2)CC1	-11	x	3	i	37*	-24
COc1ccc(C(C)(O)c2nc(-c3ccncc3)cs2)cc1 (stereo not given)	2	x	10	+	0	-2
Cc1ccc(S(=O)(=O)CCSc2nc(C)cc(C(F)(F)F)c2C#N)cc1	-4	-9	20	+	-3	-1
O=C(Cn1nnc(-c2ccccc2F)n1)N1CCCCC1	-4	6	-5	i	1	3
CCOC(=O)C1CCCN(S(=O)(=O)c2cc(C(=O)OC)n(C)c2)C1 (stereo not given)	-3	-8	21	i	7	-11
CC(=C/c1ccccc1)/C=N/n1cnnc1	22*	-7	-1	i	0	1
Cc1cc(C)cc(N=C2NC(=O)/C(=C/c3cccs3)S2)c1	-4	6	15	i	-9	12
O=C(NCC(=O)N(Cc1ccco1)C(C(=O)NC1CCCCC1)c1cccnc1)c1cccs1 (stereo not given)	-3	-11	18	+	-14	0
Cc1ccc(C(C)NC(=O)c2cc3cc(Br)ccc3oc2=N)cc1 (stereo not given)	-2	6	4	i	-24	14
O=C(Nc1nc2ccccc2s1)c1ccc([N+](=O)[O-])o1	-4	2	-5	i	-2	2
CCc1nc2c(OCCOc3ccc(F)cc3)cccn2c1N(C)C(=O)c1cccs1	-9	x	6	i	-15	6
CN1N=C(N)c2cn(C3OC(COP(=O)(O)O)C(O)C3O)c3ncnc1c23 (stereo not given)	-1	1	-1	x	-22	12
CC(C)(C)OC(=O)C[C@@H]1C/C=C\C[C@H](CC(=O)N(CCO)Cc2ccccc2)C(=O)NC[C@@H](c2ccccc2)OC1=O	-5	-1	18	i	9	1
Cc1cc(C2C(=O)c3ccccc3C2=O)c(C)c(C)c1C	-4	7	8	i	0	1
COc1ccccc1NS(=O)(=O)c1cccc(NC(=O)Nc2ccc(Cl)cc2)c1	3	16	1	i	44*	-21
NC(=O)c1ccc(CN2CCc3ccccc3C2)cc1	-8	8	10	i	-16	8
CC(=O)Nc1ccc(S(=O)(=O)N(C)c2ccc(OCC(=O)Nc3ccccc3C(C)=O)cc2)cc1	-3	-18	4	i	36*	-15
O=C(c1cccc(C(F)(F)F)c1)C1CCCN(Cc2cccn2-c2ncccn2)C1 (stereo not given)	-11	-4	13	i	13	-28
O=C(CSc1nnc(COc2ccc(Cl)cc2)o1)Nc1ccc(N2CCOCC2)cc1	0	4	11	i	-7	10
CCN(CC)CC(=O)NCC1(c2ccccc2)CCCC1	-8	-5	-1	i	66*	-27
Cc1ccc(O)c(C2=NNC(c3ccc(Cl)cc3)C2)c1 (stereo not given)	23*	1	15	i	45*	12
CCn1c(=NC(=O)CS(=O)(=O)c2ccc(F)cc2)sc2cccc(OC)c21	-6	-7	7	+	6	-2
COc1cc(/C=C/c2nc3ccccc3s2)cc(OC)c1O	-1	-16	21	+	25	-7
O=C(NCc1ccccc1)C1Cc2c(-c3ccc(Cl)cc3)ccnc2O1 (stereo not given)	5	x	7	u	-23	16
O=C(C[C@H]1C=C[C@H](NC(=O)c2ccccn2)[C@@H](CO)O1)NCc1cc(F)cc(F)c1	x	x	4	i	x	x
Nc1ncnc2c1ncn2[C@@H]1O[C@H](COP(=O)(O)OP(=O)(O)OP(=O)(O)O)[C@@H](O)[C@H]1O	53*	7	-2	i	-27	4
Cc1ccc(C(=O)NCCc2nc3ccccc3[nH]2)cc1[N+](=O)[O-]	-1	-3	7	i	5	-6
O=C(NCCN1CCOCC1)C(=O)c1c[nH]c2ccccc12	-1	7	7	i	-9	8
COc1ccc(-c2nnc(CSc3nc4ccccc4c(=O)n3C)o2)cc1OC	-5	-3	13	i	-6	6
